KDM5B inhibitor: blocks human KDM5B histone demethylase activity | KDM5B demethylase, FDH-coupled NADH fluorescence (FDH is formaldehyde dehydrogenase) | Q9UGL1 | 2.6% of 220,000 active | Potency, µM (titrated, usually from 57.7 µM), most hits filed as inhibitors; further: potency means the concentration at half of the fitted maximal effect; 0% is about no effect; nearly all actives have a fitted effect of over 70% in size
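Coupled FDH/NAD⁺ fluorescence readout. KDM5BΔAP 200 nM final; compound titration, 10 min RT preincubation; substrate mix 12.5 µM H3K4me3, 25 µM 2-OG, 50 µM Fe(II), 100 µM ascorbate, 0.25 mM NAD⁺, 0.25 U/mL FDH; ΔRFU over 30 min.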
IP6K1 inh: inhibitors of human IP6K1 | IP6K1 kinase, ADP-Glo luminescence, 2 h; stronger effect = lower value | 0.81% of 140,000 active | Q92551 | activity change, % (series mostly up to about 58 µM); in the data active means activity change below about -25%; further: on the % scale 0 is the no-effect control and ±100 the full control effect
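ADP-Glo luminescence measures ADP made by human IP6K1 during a 2 h RT reaction with ATP/IP6 (mix at 1.3 mM/130 uM); top library doses 57.5 and 19.1 uM final.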
SNCA viab count: counter-screen for SNCA expression inhibitors: cell viability; AID 1671193; Potency, µM (highest dose often 57.1 µM), without a hit: at the highest dose activity change, negative = cytotoxicity, actives largely listed as cytotoxic; 0.12% of 150,000 active; HEK-293-SNCA-luc viability, GF-AFC fluorescence, 24 h;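 further: potency means the concentration at half of the fitted maximal effect; 0% = DMSO-treated cells and -100% = medium-only wells without cells; nearly all actives have a fitted effect of over 30% in size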
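HEK-293-SNCA-luc cells (1500/well) plated 24 h, then exposed 24 h to a dilution series; GF-AFC added 30 min at 37C, fluorescence 405/540 nm; normalised to medium-only and DMSO wells, Hill fit.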
SNCA expr inhib: SNCA gene expression inhibition; HEK-293 SNCA-luciferase knock-in, luminescence, 24 h; Potency, µM (top dose mostly 57.2 µM), for inactives: at the top dose activity change, negative = inhibition, hits mostly inhibitors; 0.17% of 140,000 active; AID 1671194;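 further: potency means the concentration at half of the fitted maximal effect; plate controls were DMSO cells for no effect and cell-free wells for full effect; nearly all actives have a fitted effect of over 45% in size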
Starred values were filed as active, the others as inactive; i = inactive; ? = inconclusive; . = no result given; [ ] = another dose, or the depositor's remark. Only some compounds are listed: those with a hit (about 2.8% of all), similar ones and a draw of the others. Unless noted, the call rests on the fitted dose curve; in most records, active means well fitted curve in the direction sought with a large enough effect; inconclusive means small, poorly fitted or top-dose-only effect, or another doubt; inactive means no such curve, though single readings can be large; an effect the other way counts as inactive or inconclusive.

SMILES | KDM5B inhibitor | IP6K1 inh | SNCA viab count | SNCA expr inhib
Cc1ccccc1-c1noc(-c2ccc(NC(C)c3cnn(C)c3)nc2)n1 (configuration not stated) | 28µM* | 25 | ? | ?
COc1ccccc1N1CCN(S(=O)(=O)c2c(C)sc3ncn(CC(=O)Nc4ccccc4F)c(=O)c23)CC1 | i | 4 | 3% | 2.5µM*
COC(=O)[C@H](NC(=O)C1=C[C@@H](NC(=O)Nc2ccc(C)cc2)[C@@H](O)[C@H](O)C1)C(C)C | i | -12 | 4%[87.6 µM] | -1%[87.6 µM]
Cc1noc(-c2ccc3c(c2)OCO3)c1C(=O)NCCSCc1ccccc1 | 32µM* | -6 | -1% | 3%
C[C@@H]1CCN(C(=O)CC#N)C[C@H]1N(C)c1ncnc2[nH]ccc12 | . | . | -22% | ?
COc1ncccc1-c1cnc2[nH]cc(CC(=O)Nc3cccc(Cl)c3)c2c1 | 32µM* | 28 | ? | 13%[87.6 µM]
CN(CCC(O)c1ccccc1)c1nccc(-c2cccnc2)n1 (configuration not stated) | 28µM* | 2 | -4% | ?
CC1COCCN1Cc1ccccc1C#N (configuration not stated) | i | . | . | .
O=c1c2nc(N3CCC(c4ccccc4)CC3)ccc2ncn1-c1cccnc1 | 35µM* | 9 | -3%[87.6 µM] | 9%[87.6 µM]
Cc1cccc(N/N=C/c2ccc(C#N)cc2)c1 | i | . | . | .
Cc1ccccc1OCc1nnc(SCC(=O)NC2CCCCC2)n1C | i | . | . | .
CC1Cc2cc(-c3ccnc4ncnn34)ccc2O1 (configuration not stated) | 28µM* | -4 | -2% | 35%
Cc1noc(-c2ccn3c(CNC(=O)c4nccc5ccccc45)nnc3c2)n1 | 32µM* | 7 | -3% | 30%
CC(=O)Nc1ccc(S(=O)(=O)N[C@H]2CO[C@H]3[C@@H]2OC[C@@H]3Nc2nccc(-c3ccco3)n2)cc1 | 22µM* | 17 | -19% | -20%
Cc1ccc(-c2cc3c(ccn3CC3CCN([S+](C)(=O)[O-])CC3)c(N3CCOCC3)n2)cn1 | 32µM* | 2 | -1% | 12%
c1cc(OCc2nnc(-c3cccs3)o2)cc(-n2cnnn2)c1 | i | . | . | .
COc1ccc(NC(=O)Nc2c(NC3CCCCC3)c3ccccc3oc2=O)cc1 | i | . | . | .
O=C(Cc1ccc(F)cc1)NCCn1ccn2nc(-c3ccc(F)cc3)cc2c1=O | i | -5 | 6% | -7%
O=C(Cn1nc(-c2ccccc2)ccc1=O)NCCCN1CCOCC1 | i | . | . | .
C1CNC(c2nc(CCOCC3CCOCC3)no2)C1 (configuration not stated) | i | 24 | 5% | 1%
O=C(c1ccc(=O)[nH]c1)N1CCC(C(=O)N2CCc3c(nc4cc(-c5ccccc5)[nH]n4c3=O)C2)CC1 | ? | 7 | 4% | 3%
CC(C)Cc1noc(CN2CCC(c3nc4cc(Cl)ccc4o3)CC2)n1 | i | . | . | .
CC(=O)Nc1ccc(-c2c(-c3cccc(C)c3)nn(-c3ccc(F)cc3)c2OC(C)=O)cc1 | 25µM* | -4 | 9% | -29%
Cc1noc(CN2CCc3nc(-c4ccc(F)cc4F)[nH]c3C2)n1 | 32µM* | 0 | -18% | 14%
Cc1occc1-c1nnc(SCc2cc3c(cc2Br)OCCO3)n1C | i | . | . | .
SMILES | KDM5B inhibitor | IP6K1 inh | SNCA viab count | SNCA expr inhib
Cc1cn2nc(C(=O)NCCc3ccccc3)cc2c(N2CCCC2)n1 | i | -15 | -9% | 1%
COC(=O)[C@@H]1Cc2c([nH]c3ccccc23)[C@H]2C[C@@H](NC3CC3)C[C@@H](c3ccc(F)cc3)N21 | i | -5 | ? | 28µM*
COCCNC(=O)c1ccc(-c2ccc(N3CCCCC3)nc2)cc1 | 13µM* | 13 | 9% | 79%
Cn1ncc2c(C(=O)Nc3cccc(Cl)c3)cc(-c3ccc(C(F)(F)F)cc3)nc21 | . | -11 | . | .
O=C(NCCc1cnc[nH]1)c1ccc(-c2ncc3cnc(-c4ccccc4)cn23)cc1 | . | -2 | 3%[87.6 µM] | -22%[87.6 µM]
c1ccc(CSc2ncn(-c3nc(N4CCOCC4)nc(N4CCOCC4)n3)n2)cc1 | i | . | . | .
Cc1cccc(CN2CCCC(O)(CNCc3cccc(F)c3)C2=O)c1 (configuration not stated) | i | 1 | 0% | -11%
CC(=O)N1C[C@@H]2CCCN3CCC[C@@H]([C@H]23)[C@H]1CCCC(=O)NCCCN1CCCCC1 | 25µM* | 10 | -4% | 12%
Cc1c(-c2ccccc2F)[nH]c2ccc(CNC(=O)CCN3CCCC3=O)cc12 | 28µM* | 15 | 11% | 27%
